# Test system: PXR homodimer (NR concentration 270 nM)
# Assay: PBM binding z-score (relative to random genomic background probes); higher = stronger binding; sequences stand for … in GC…GCGATTGACAGCGTAGAATGAAGG
# Method in brief: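 Ligand-free nuclear receptor dimers were bound for 1 h to custom Agilent 4×180K protein-binding microarrays. Detection used antibodies against each partner (one per run). Binding z-scores rest on regression-normalized fluorescence, with random background probes as the reference.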
row,Sequence,PBM binding z-score
1,TCTTGTAGATCAAGCAGGCTAAGAAAGCCTGAGT,-0.306
2,ACTAGCAGACCAAGGGTCACTCAAGATTAGTCCG,-0.1
3,GCGACTGGGGCAAAGCCGGTTACCATAAGGTTGG,-0.627
4,ATATGTAGGGTATCGGGTCATTCAGTTTGCGCAT,7.07
5,CGTCCAAGGTTATAGGAGGTCAGTGAAGACAGAT,1.46
6,ACTATTAGTTGAGACGAAGGCAACCGATAGGTTG,-0.243
7,CCGACTGGGGCAGAAGGTTACCATAAGCCAGCCC,0.188
8,TCATATAGCTAAACAGGTGAAAGTCCGTAAGTTA,-0.231
9,CGAACTAGGTCGGAACAGGACAGTGAAGGATGAT,-0.583
10,TAGCCTAGGTCATTGGGCCAGTATCGTACGCATC,-0.331
11,TCTCGGAGGACACGAAGGGCAGAGCTTTCCAGAG,-0.159
12,TCTGCTAGGTCAGTTGGTCAGTTAACGAGCTGCC,-0.602
13,ACTAGCAGGCCAAGGGTCACTTAAGATTAGTCCG,-0.0435
14,CCTCGGGGGACAGAAGGTCAGAGCTGTCCGCTTT,0.0976
15,GCTCGGATGACAAGGTCAGAGCTTTGTCCGTAGA,-0.626
16,CCTACTGGGCCACCAGGTCATTGATATCAACGTT,0.656
17,TGAATGAGGTTAAAGAACAGGGAACGTGGCGTCG,0.0217
18,GCGACTGGGGCATCAGCAGGTTACGATAACTTAA,-0.369
19,TAGCCTAGGTCATTCAGGAGCCAGTATAGAAAGC,-0.343
20,ACTGACAGGTGAGTGAAGGTAACTCAGCTGGACG,-0.633
21,AATACAGGGTCATCGTAGGCCAGAGGACGCACAG,0.696
22,CGAACTGGGTCATTGACAGGACAGTGAATAGTAA,0.347
